Source: PubChem (National Center for Advancing Translational Sciences (NCATS))
Rows were chosen to be rich in hits. Some 10% of all compounds tested hit in one or more screens of this group.
PLK1 PBD block: qHTS for Inhibitors of PLK1-PDB (polo-like kinase 1 - polo-box domain): Primary Screen. Serine/threonine-protein kinase PLK1 (Homo sapiens), P53350. Plk1 PBD binding of FITC phosphopeptide, fluorescence polarization. Potency, µM, without a hit: max response, negative = inhibition, actives largely listed as inhibitors. hit rate 2.8% among 360,000; note: potency is the fitted concentration of half-maximal effect; series mostly up to about 57 µM; nearly all actives have a fitted effect of over 65% in size
Mm-Cpn inhibitor: Inhibitors of TCP-1 ring complex (TRiC) of Methanococcus maripaludis (MmCpn): qHTS; Chaperonin Mm-Cpn (Methanococcus maripaludis); purified Mm-Cpn ATPase, ADP Transcreener TR-FRET; Potency, µM (doses to about 76.9 µM), for the others: at the top dose activity, negative = inhibition, actives largely listed as inhibitors; hit rate 0.031% among 330,000; AID 504842, 2011; note: potency is the fitted concentration of half-maximal effect; nearly all actives have a fitted effect of over 80% in size
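Inhibition of chaperonin ATP hydrolysis is measured as reduced ADP production, detected by competitive TR-FRET in which signal falls with ADP. Final enzyme 25 nM and ATP 10 uM, reacted 30 min at 37°C.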
Sfp PPTase inh: qHTS Assay for Inhibitors of Bacillus subtilis Sfp phosphopantetheinyl transferase (PPTase); 4'-phosphopantetheinyl transferase ffp (Bacillus subtilis), Q9F4F7; Biochemical Sfp PPTase activity, qHTS; Potency, µM, for inactives: largest response in the series, negative = inhibition, most hits filed as inhibitors; hit rate 3.5% among 310,000; AID 1490, 2009;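 note: the enzyme is Sfp with the accession as filed and its product quenches rhodamine fluorescence; potency is the fitted concentration of half-maximal effect; 0% = enzyme reaction without inhibitor and -100% = no enzyme wells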
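Compounds were incubated with enzyme (final 15 nM) for 15 min at room temperature before substrate addition started the reaction. Fluorescence at 525 nm excitation, 598 nm emission was recorded immediately and after 30 minutes.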
VDR inhibitor: Inhibitors of the vitamin D receptor (VDR): qHTS; Vitamin D3 receptor (Homo sapiens), P11473; VDR-SRC2-3 peptide fluorescence polarization, 2 h; Potency, µM, inactives show max response, negative = inhibition, usual class: inhibitors; hit rate 0.93% among 400,000; AID 504847, 2011; note: potency is the fitted concentration of half-maximal effect
Target sequence (P11473 whole entry, looked up): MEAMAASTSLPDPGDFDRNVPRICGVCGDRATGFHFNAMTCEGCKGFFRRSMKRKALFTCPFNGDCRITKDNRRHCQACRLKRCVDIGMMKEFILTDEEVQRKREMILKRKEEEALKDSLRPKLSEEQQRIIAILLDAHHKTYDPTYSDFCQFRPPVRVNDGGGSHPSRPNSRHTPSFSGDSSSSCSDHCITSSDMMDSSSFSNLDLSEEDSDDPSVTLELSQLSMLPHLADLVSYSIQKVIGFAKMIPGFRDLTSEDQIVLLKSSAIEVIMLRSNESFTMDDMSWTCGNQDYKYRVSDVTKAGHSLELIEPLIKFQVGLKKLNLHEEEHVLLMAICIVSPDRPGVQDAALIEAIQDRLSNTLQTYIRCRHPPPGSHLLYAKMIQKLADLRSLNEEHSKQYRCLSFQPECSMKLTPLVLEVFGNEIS
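Measured by FP: displacement of SRC2-3 coactivator peptide from VDR by library compounds, following a two-hour ambient incubation.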
CCT modulator: High-Throughput Screening for Modulators of Cytosolic Chaperonin Activity. purified chaperonin ATPase assay, HTRF ADP detection, 30 min. activity change, % (no concentration beside the values), hits read low. hit rate 0.3% among 360,000; in the data active = activity change below about -30%
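TRiC at 40 or 20 nM final (batch-dependent) in 30 mM Tris pH 7.4, 100 mM KCl, 5 mM MgCl2, 1 mM DTT, with compound at single 76 uM and 10 uM ATP, 30 min at 37 deg C. ADP detected by HTRF Transcreener, 665/615 ratio.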
G9a inh: qHTS Assay for Inhibitors of Histone Lysine Methyltransferase G9a; hit rate 8.8% among 350,000; G9a H3K9 monomethylation, AlphaScreen, 2 h; Potency, µM (titrated, usually from 102 µM), inactives show at the highest dose activity, negative = inhibition, most hits filed as inhibitors; Histone-lysine N-methyltransferase EHMT2 (Homo sapiens), Q96KQ7; note: potency is the fitted concentration of half-maximal effect; nearly all actives have a fitted effect of over 75% in size
Target sequence (Q96KQ7 913-1193 limits assumed): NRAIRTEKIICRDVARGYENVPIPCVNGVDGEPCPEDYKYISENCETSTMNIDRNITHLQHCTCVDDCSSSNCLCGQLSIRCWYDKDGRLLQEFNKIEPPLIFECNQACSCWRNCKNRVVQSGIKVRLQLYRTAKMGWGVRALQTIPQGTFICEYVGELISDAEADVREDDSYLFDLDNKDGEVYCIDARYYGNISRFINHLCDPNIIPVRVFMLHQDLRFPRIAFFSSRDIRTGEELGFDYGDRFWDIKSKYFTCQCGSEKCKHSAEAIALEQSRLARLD
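G9a (20 nM) was preincubated 15 min with compound, then reacted 2 h at room temperature with 500 nM biotin-H3K9 peptide and 20 µM SAM. Monomethyl-H3K9 detected by AlphaScreen using anti-H3K9me1 antibody.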
The depositor's hits bear a star; ? = inconclusive; nt = not tested or not shown; ! = not active in a repeat; [ ] = remark or other dose. Unless noted, calls come from the whole dose curve; as a rule, active = well fitted curve in the direction sought with a large enough effect; inconclusive = small, poorly fitted or top-dose-only effect, or another doubt; inactive = no such curve, though single readings can be large; an effect the other way counts as inactive or inconclusive. Unless noted, % is set by controls: 0 for no effect and ±100 for the full control effect.

SMILES	PLK1 PBD block	Mm-Cpn inhibitor	Sfp PPTase inh	VDR inhibitor	CCT modulator	G9a inh
COc1ccc2sc(-c3ccc(S(C)(=O)=O)cc3)c(C(=O)NCCc3c[nH]c4ccccc34)c2c1	1%	28µM*	nt	9%	2	nt
CCNC(=S)N/N=C/c1cccc(/C=N/NC(=S)NCC)c1	-15%	-1%	40µM*	-4%	-1	?
O=C(O)c1ccc(Oc2ccc(S(=O)(=O)c3ccc(C(=O)O)c(C(=O)O)c3)cc2)cc1	-13%	-3%	16%	-3%	1	50µM*
O=C(CSc1nc2ccccc2[nH]1)NCc1ccco1	-14%	2%	4%	8%	-7	-20%[59 µM]
NC(=O)[C@@H]1CCCN1C(=O)[C@H](Cc1cnc[nH]1)NC(=O)[C@@H]1CCC(=O)N1	nt	nt	12%	2%	nt	21%[59 µM]
CCn1c(=O)c(=O)n(CC)c2cc(N3CCCCC3)c(NC(=O)c3ccccc3OC)cc21	nt	nt	nt	6%	nt	-13%[59 µM]
O=c1c(C(c2ccc(O)cc2)c2c(O)nc3n(c2=O)CCS3)c(O)nc2n1CCS2	6µM*	-1%	14µM*	?	2	?
C=CCN=C1N[C@@H](c2cccc(C(F)(F)F)c2)C(C(=O)OC)=C(C)N1CC	9%	-2%	12%	-4%	0	28µM*!
COc1ccc(N2C(=S)N(C(=O)c3ccccc3)C(=Nc3ccccc3)C2=Nc2ccccc2)cc1	21µM*	nt	nt	?	0	nt
CC(C)CCC[C@@H](C)[C@H]1CC[C@H]2[C@@H]3CC=C4C[C@@H](O)CC[C@]4(C)[C@H]3CC[C@]12C	nt	nt	13%	3%	nt	26%[59 µM]
CC(=O)N1CCN(C(=O)c2ccco2)CC1	-13%	0%	1%	8%	-1	60%
CC(C)c1ccc(C(=O)Nc2ccc(S(=O)(=O)NC3=NCCCCC3)cc2)cc1	-14%	nt	nt	nt	0	nt
COc1ccc(NC(=O)N(C2CCCCC2)C(C)c2ccco2)c(OC)c1 (configuration not stated)	0%	-2%	13%	-1%	-1	45µM*
Cc1ccc(/C(O)=C2/C(=O)C(=O)N(c3ccccn3)C2c2ccc([N+](=O)[O-])cc2)cc1 (configuration not stated)	-15%	-2%	6%	0%	-1	71µM*
COc1ccccc1CNCc1ccc(C)cc1	5%	0%	-17%	-1%	0	3.2µM*
COc1ccccc1OCCCCCCN1CCOCC1	-4%	-3%	-28%	-25%	-1	13µM*
O=C(Nc1ccc(-c2cn3cccnc3n2)cc1)c1cc(Br)ccc1Cl	nt	nt	nt	-4%	nt	-1%[59 µM]
O=C(NCc1ccccc1)/C(=C/c1ccco1)NC(=O)c1ccco1	4%	3%	3%	-4%	-4	35µM*
NCCC[C@@H](CC(=O)N[C@@H]1CCNC[C@H]1C(=O)N[C@H](CC(=O)N[C@@H](CCC(=O)O)CC(=O)O)Cc1c[nH]c2ccccc12)NC(=O)C[C@H](CO)NC(=O)[C@@H]1CNCC[C@H]1N	nt	nt	-17%	-1%	nt	nt
CCCCC(=O)Nc1ccc(OCc2cc(=O)n3ccc(C)cc3n2)cc1	nt	nt	nt	10%	nt	18%[59 µM]
CCOc1cc(/C=N/Nc2nc(Nc3ccccc3)nc(N3CCCCC3)n2)ccc1OCC(=O)O	-22%	-1%	4%	-23%	-1	?
COc1ccc(CCNC(=O)CSCc2nc(-c3ccc(OC)c(OC)c3)oc2C)cc1OC	nt	nt	nt	-10%	nt	-4%[59 µM]
Cn1c(=O)c(=O)n(C)c2cc(S(=O)(=O)Nc3ccc(Cl)c(C(F)(F)F)c3)ccc21	nt	nt	nt	-7%	nt	-27%[59 µM]
COc1ccccc1N(CC(=O)Nc1cc(C)cc(C)c1)S(C)(=O)=O	nt	nt	nt	-11%	nt	-16%[59 µM]
CCOC(=O)C1=C(C)N=c2s/c(=C\c3ccc(OCC(=O)O)cc3)c(=O)n2C1c1ccc(Cl)cc1 (configuration not stated)	10%	0%	-3%	79µM*	-1	nt
SMILES	PLK1 PBD block	Mm-Cpn inhibitor	Sfp PPTase inh	VDR inhibitor	CCT modulator	G9a inh
CCOC(=O)c1nc(Nc2ccc(C(=O)O)cc2)c2ccccc2n1	-6%	-1%	8%	8%	-3	40µM*
NCCn1oc(=O)[nH]c1=O	nt	nt	27%	13%	nt	39%[59 µM]
O=C(NCc1ccccc1)C(=O)Nc1c2c(nn1-c1ccccc1)CSC2	nt	nt	nt	25%	nt	35%[59 µM]
O=C(COc1ccc(Cl)cc1)OCc1csc(Nc2ccccc2)n1	-8%	-1%	-13%	-17%	0	10µM*
COC(=O)C1=COC(C)C2CN3CCc4c([nH]c5ccccc45)C3CC12 (configuration not stated)	-25%	0%	9%	6%	-1	45µM*
COc1cc(/C=N/S(=O)(=O)CCc2ccccc2)ccc1O	-5%	-2%	27%	7%	0	13%[59 µM]
O=C1CN(C(=O)COc2ccc(Cl)cc2Cl)C(c2ccccc2)c2cc(F)ccc2N1 (configuration not stated)	nt	nt	nt	-13%	nt	-17%[59 µM]
CCOc1ccccc1C(=O)Nc1cc2c(cc1N1CCCC1)n(CC)c(=O)n2CC	-13%	?	-25%	-7%	0	45µM*
COc1ccc(NC(=O)/C(C#N)=C/c2ccc(OCc3cc(=O)n4nc(C)sc4n3)cc2)cc1	nt	nt	nt	0%	nt	-6%[59 µM]
O=C(Nc1ccccn1)c1ccc2ccccc2c1O	?	-4%	7%	-9%	0	32µM*
COC(=O)[C@@]1(Cc2ccccc2)[C@H]2c3cc(C(=O)N4CCCC4)n(Cc4nc5ccccc5[nH]4)c3C[C@H]2CN1C(=O)c1ccccc1	nt	nt	1%	nt	nt	nt
Nc1cc(N)c(OCC(F)(F)F)cc1OCC(F)(F)F	?	-21%	?	?	-1	50µM*
COC(C(C)/C=C/CC(=O)OCCCc1ccccc1)C1CCCCC1 (configuration not stated)	nt	nt	6%	nt	nt	nt
O=C(O)COc1ccc(S(=O)(=O)N2CCCC2)cc1	1%	1%	24%	3%	-1	?
CC1=C(C(=O)O)N2C(=O)C(NC(=O)C(N)C3=CCC=CC3)C2SC1 (configuration not stated)	nt	nt	-75%	nt	nt	nt
CCOC(=O)CC1(NC(=O)C2CCC(=O)N(Cc3ccccc3F)C2)CCCCC1 (configuration not stated)	27µM*	-3%	18%	?	1	15%
CCN(C(=O)c1cc2cc(Br)cc(OC)c2oc1=O)c1ccccc1	nt	nt	nt	-9%	nt	-3%[59 µM]
O=C(CSc1nc2scc(-c3ccco3)c2c(=O)n1-c1ccccc1)N1CCOCC1	-4%	-6%	?	-16%	-2	3%[59 µM]
Cc1nn(C)c2c1c(C(F)(F)F)cc(=O)n2C(C)C(=O)NCCc1ccc(Cl)cc1 (configuration not stated)	nt	nt	nt	14%	nt	4%[59 µM]
Cc1ccc(Nc2nc(COC(=O)COc3ccc(C=O)cc3)cs2)cc1	5%	-3%	-6%	2%	1	-13%[59 µM]
